Activity calls are given as the source filed them. The calls were made as follows: active = hit-call score of the fitted dose curve at least 0.9, where 1 is the maximum; inactive = score below 0.9.
Each compound was assayed against human Fms (CSFR) (CSF1R) Receptor Tyrosine Kinase, CSF1R (gene 1436) (UniProt P07333) (assay: ERF_FR_ENZ_hCSF1R: Eurofins (ERF) Enzymatic Radiometric [Km ATP] KinaseProfiler LeadHunter Assay for human Fms (CSFR) (CSF1R) Receptor Tyrosine Kinase).
Method: ERF_FR_ENZ_hCSF1R is a biochemical, single-readout assay that uses extracted gene-proteins in a cell-free assay. Measurements were taken 0.25 hour after chemical dosing in a 96-well plate. See Fms (CSFR) Human RTK Kinase Enzymatic LANCE Assay [Km ATP], Cerep.ERF_FR_ENZ_hCSF1R is an assay component calculated from the ERF_FR_ENZ_hCSF1R assay. It is designed to measure enzyme activity using a type of enzyme reporter as detected by fluorescence intensity with LANCE technology.Data from the assay component ERF_FR_ENZ_hCSF1R was analyzed at the assay endpoint, ERF_FR_ENZ_hCSF1R, in the positive analysis fitting direction relative to DMSO as the negative control and baseline of activity. Using a type of enzyme reporter, loss-of-signal activity can be used to understand changes in enzymatic activity as they relate to gene CSF1R. To generalize the intended target to other relatable targets, this assay endpoint is annotated to the kinase intended target family, where the subfamily is receptor tyrosine kinase.
Fms (h) is incubated with 8 mM MOPS pH 7.0, 0.2 mM EDTA, 250 uM […], 10 mM MgAcetate and [g- 33P]-ATP (specific activity and concentration as required). The reaction is initiated by the addition of the Mg/ATP mix. After incubation for 40 minutes at room temperature, the reaction is stopped by the addition of phosphoric acid to a concentration of 0.5%. […]

human Fms (CSFR) (CSF1R) Receptor Tyrosine Kinase, CSF1R (gene 1436), sequence (P07333 whole entry, looked up): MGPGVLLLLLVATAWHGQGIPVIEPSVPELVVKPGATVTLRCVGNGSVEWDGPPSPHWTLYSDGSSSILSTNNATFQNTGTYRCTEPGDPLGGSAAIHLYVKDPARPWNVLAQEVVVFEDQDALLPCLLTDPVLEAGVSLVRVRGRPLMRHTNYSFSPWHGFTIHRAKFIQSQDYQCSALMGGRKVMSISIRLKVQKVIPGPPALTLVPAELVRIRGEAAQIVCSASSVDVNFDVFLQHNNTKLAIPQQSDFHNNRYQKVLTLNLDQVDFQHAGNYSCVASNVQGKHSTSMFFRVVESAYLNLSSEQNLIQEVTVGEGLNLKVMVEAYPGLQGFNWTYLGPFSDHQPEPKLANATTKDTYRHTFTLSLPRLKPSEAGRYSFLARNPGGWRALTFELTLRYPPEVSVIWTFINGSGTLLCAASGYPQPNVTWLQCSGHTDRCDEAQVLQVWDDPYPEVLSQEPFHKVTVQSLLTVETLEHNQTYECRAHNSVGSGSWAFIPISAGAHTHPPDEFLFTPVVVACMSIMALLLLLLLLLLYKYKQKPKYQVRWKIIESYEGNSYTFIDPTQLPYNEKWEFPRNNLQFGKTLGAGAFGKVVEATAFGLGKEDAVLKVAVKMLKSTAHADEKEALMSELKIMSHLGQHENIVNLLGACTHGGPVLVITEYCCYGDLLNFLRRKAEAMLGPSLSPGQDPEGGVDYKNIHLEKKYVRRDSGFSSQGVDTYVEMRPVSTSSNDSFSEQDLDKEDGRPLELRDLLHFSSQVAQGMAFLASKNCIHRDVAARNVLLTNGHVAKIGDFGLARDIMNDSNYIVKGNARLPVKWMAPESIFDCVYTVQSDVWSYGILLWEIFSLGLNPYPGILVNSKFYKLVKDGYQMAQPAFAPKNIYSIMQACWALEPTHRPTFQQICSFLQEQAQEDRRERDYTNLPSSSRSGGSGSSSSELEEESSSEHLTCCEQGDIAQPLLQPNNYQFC

| Structure (SMILES) | outcome |
| --- | --- |
| O=C(/C=C/c1ccc(O)cc1)CC(=O)/C=C/c1ccc(O)cc1 | inactive |

— PubChem BioAssay AID2284085 (EPA ToxCast)
